Compound activity as filed in PubChem.
D1 ag: activates the human D1 dopamine receptor; P21728; HEK293 T-REx D1 cells, calcium flux, agonist mode; activation, % at 2 µM; actives 1% (n = 360,000)
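Tetracycline-induced HEK293 TREx D1 cells, force-coupled to calcium signalling, were dye-loaded with a no-wash calcium kit. Compound was pin-added after a 10 s baseline. Fluorescence was read kinetically at 1 cycle/s for 180 s, with calcium rises flagged as agonism.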
TRHR ag: agonists of human TRH receptor | activation, % at 2 µM | P34981 | TRHR cells, calcium flux fluo-8, FDSS agonist mode | actives 0.18% (n = 360,000)
Target sequence (P34981 whole entry, looked up): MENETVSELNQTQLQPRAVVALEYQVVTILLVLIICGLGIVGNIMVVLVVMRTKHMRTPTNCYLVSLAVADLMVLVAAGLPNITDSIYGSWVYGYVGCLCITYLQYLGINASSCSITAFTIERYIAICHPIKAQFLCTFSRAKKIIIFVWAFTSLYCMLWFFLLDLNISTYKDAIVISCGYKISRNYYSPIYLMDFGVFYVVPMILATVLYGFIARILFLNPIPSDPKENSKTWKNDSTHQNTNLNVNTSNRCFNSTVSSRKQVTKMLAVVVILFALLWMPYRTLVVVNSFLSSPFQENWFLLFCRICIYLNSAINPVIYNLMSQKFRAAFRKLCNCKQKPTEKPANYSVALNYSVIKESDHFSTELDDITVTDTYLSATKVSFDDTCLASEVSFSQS
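Agonist-mode FDSS calcium read (Ex 480/Em 530, 1 s cycles) in 1536-well TRHR cells with fluo-8 dye, after 10-cycle baseline and 23 nL compound addition; TRH at EC20 (10 nM final) added afterwards for the enhancer phase.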
D1 antagonist: blocks dopamine activation of the human D1 receptor; AID 504652; HEK293 TREx D1 cells, calcium flux, dopamine EC80; stronger effect = lower value; P21728; activity change, negative = inhibition, % at 10 µM; actives 3.2% (n = 360,000); in the data active = activity change below about -30%
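Inducible Hek293 Trex D1 cells (tetracycline, overnight, 30 C). Calcium dye 30–90 min RT. Antagonist mode: EC80 dopamine added after 180 s compound read.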
GRP78 ERSR act: induces the endoplasmic reticulum stress response in human glioma cells; actives 0.02% (n = 420,000); Potency, µM, actives largely listed as activators; U87-MG GRP78 promoter luciferase reporter, 16 h; active = well fitted activation curve with a large enough effect; also: series mostly up to about 76 µM; nearly all actives have a fitted effect of over 35% in size
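Stably transfected U87-MG glioma cells carrying a GRP78-based luciferase sensor; 16 h compound incubation. Luminescence end-point read 10 min after Bright-Glo addition at room temperature.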
D1 potentiator: human D1 dopamine receptor positive modulation. P21728. HEK293 TREx D1 cells, calcium flux, dopamine EC20 potentiation. AID 504651. potentiation, % at 10 µM. actives 0.036% (n = 360,000); in the data active = potentiation above about 30%
TRHR PAM: TRH receptor (human) allosteric enhancement; AID 493056; TRHR cells, fluo-8 calcium fluorescence, EC20 TRH enhancement; actives 0.66% (n = 360,000); enhancement, % at 2 µM; in the data active = enhancement above about 30%
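TRHR-expressing cells loaded with fluo-8 calcium dye were read kinetically (ex 480/em 530) during compound addition, then stimulated with an EC20 of TRH (10 nM final). Enhancement of the Gq-mediated intracellular calcium response was scored.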
A number is an active result; - = inactive; . = no result given. A selection: hits, their analogues and other compounds. The true share with any hit is near 4%. Rule as the data show it, unless noted: active = activation above about 30%; inactive = the rest.

SMILES	D1 ag	TRHR ag	D1 antagonist	GRP78 ERSR act	D1 potentiator	TRHR PAM
CC1CN(C)C(C)C/C1=N\Oc1ccc([N+](=O)[O-])cc1 (stereo not given)	-	-	-30.7	-	-	-
Cc1cccc(NS(=O)(=O)c2ccc3c(c2)CC(C)N3C(=O)C2CCC2)c1C (stereo not given)	-	-	-34	-	-	-
NCCOB(c1ccccc1)c1ccccc1	.	.	.	-	.	.
O=C(Nc1ccccc1)Nc1ccccc1	-	-	-33	-	-	-
COc1ccc(CC(=O)Nc2ccccc2NC(=O)Cc2ccc(OC)cc2)cc1	-	-	-	-	-	-
C/C=C\C(=O)Nc1cccc(C2=NOC3(C2)C[C@@H](C(N)=O)N(C(=O)c2ccccc2)C3)c1 (stereo not given in full)	-	-	-	-	-	-
CCOC(=O)c1c(C)[nH]c(C)c1C(=O)COC(=O)/C=C/c1ccc(OC(F)F)cc1	-	-	-	-	33	-
Cc1cnc(SCc2ccccn2)nc1C1CCCN(C(=O)c2scc3c2CCCC3)C1 (stereo not given)	.	.	.	-	.	.
COc1ccc(Cl)c(N2CCN(CCCNC(=O)Nc3ccc(C)cc3)CC2)c1	-	-	-59.6	-	-	-
COc1ccc(NS(=O)(=O)c2ccc(NC(=S)NC(=O)C(C)C)cc2)cc1	-	-	-	-	-	-
Cc1cc(C)c2c(n1)sc1c(=O)n(-c3cc(Cl)ccc3C)nnc12	-	-	-	-	-	-
CCOC(=O)N1CCN(C(=O)/C=C/c2c(C)nn(-c3ccc(F)cc3)c2Cl)CC1	-	-	-	-	-	-
COc1ccc(C(=O)C2CCCN(Cc3cc(Cl)ccc3O)C2)c(OC)c1 (stereo not given)	-	-	-	-	-	-
Cc1ccc(NC(=O)c2ccc(CNS(=O)(=O)c3ccc4c(c3)C(C)(C)C(=O)N4C)cc2)cc1C	-	-	-	-	-	-
C=CCNC(=O)C1CC(=O)N(c2ccc(OCC(=O)Nc3ccc(C)cc3)cc2)C1 (stereo not given)	-	-	-31	-	-	-
COc1ccc(C(=O)NCC2Cc3cc(C)cc(-c4nc5ccccc5s4)c3O2)c(OC)c1OC (stereo not given)	.	.	.	-	.	.
CC(O)CNc1nc2sc3c(c2c(=O)n1Cc1ccco1)CCCCC3 (stereo not given)	34	-	-	-	-	-
COc1cc(/C=C/C(=O)c2ccc3c(c2)OCO3)cc(Cl)c1O	246	197	-	-	.	-
CN(C(=O)c1ccc(OC2CCN(S(=O)(=O)N(C)C)CC2)cc1)C1CCCCC1	-	-	-	-	-	-
CSc1ncccc1C(=O)OCC(=O)Nc1ccc(C)c(S(=O)(=O)N2CCOCC2)c1	.	.	.	-	.	.
O=C(Nc1cccc(-c2ccc(N3CCOCC3)nn2)c1)c1ccccc1	-	-	-	-	-	-
COc1ccccc1N1CCN(/N=C/c2ccccc2C(=O)O)CC1	-	-	-50	-	-	-
Cc1cccc(-c2nc(CN3CCCC(C(=O)NCCc4ccc(Cl)cc4)C3)c(C)o2)c1 (stereo not given)	-	-	-	-	-	34
Cc1cc(C)nc(N/N=C/c2ccc3c(c2)OCCO3)n1	-	-	-32.2	-	-	-
O=C(CSc1nnc2scc(-c3ccccc3)n12)N1CCN(Cc2ccccc2)CC1	-	-	-	-	-	39.0
SMILES	D1 ag	TRHR ag	D1 antagonist	GRP78 ERSR act	D1 potentiator	TRHR PAM
Cc1cnc(C(=O)OC(C)C(=O)NCc2ccccc2)cn1 (stereo not given)	-	-	-	-	-	-
CCn1nc(C)c(Br)c1-c1nc(CS(=O)(=O)c2ccsc2)no1	-	-	-	-	-	37
COc1ccccc1Nc1ccncc1[N+](=O)[O-]	-	-	-48	-	-	-
CN1CCN(C(=S)Nc2cc([N+](=O)[O-])ccc2Cl)CC1	-	-	-	-	-	-
CC(C)c1ccc(NC(=O)CN2C(=O)C3(SCC(=O)N3c3ccc(F)cc3)c3ccccc32)cc1 (stereo not given)	-	-	-	-	-	-
CCCCC(=O)NC(=S)Nc1cc(C(=O)O)ccc1OC	-	-	-	-	-	-
COc1ccc(-c2noc(-c3ccc(N4CCC(C)CC4)c([N+](=O)[O-])c3)n2)cc1OC	-	-	-42.0	-	-	-
CCOC(=O)CSc1nnc(-c2c[nH]c3ccccc23)n1CC	-	-	-	-	.	-
CC1CN(C(=O)C(C)N2CCN(c3ccccc3Cl)CC2)CC(C)O1 (stereo not given)	-	-	-37	-	-	-
O=c1cc(O)c2c([nH]1)CCC2	.	.	.	-	.	.
Cc1ccc2nc(Cc3ccc(N)cc3)oc2c1	-	-	-31.0	-	-	-
